Shown are actives, neighbours in structure and some others; about 3.2% of the full set was active somewhere.
ALOX15 inhib = qHTS Assay for Inhibitors of 15-hLO (15-human lipoxygenase). Potency, µM (series often up to 57.1 µM), usual class: inhibitors. AID 887, 2007. purified 15hLO-1, xylenol orange hydroperoxide absorbance. 74,000 tested, 1.4% active. Polyunsaturated fatty acid lipoxygenase ALOX15 (Homo sapiens), P16050; also: nearly all actives have a fitted effect of over 55% in size
Target sequence (P16050 whole entry, looked up): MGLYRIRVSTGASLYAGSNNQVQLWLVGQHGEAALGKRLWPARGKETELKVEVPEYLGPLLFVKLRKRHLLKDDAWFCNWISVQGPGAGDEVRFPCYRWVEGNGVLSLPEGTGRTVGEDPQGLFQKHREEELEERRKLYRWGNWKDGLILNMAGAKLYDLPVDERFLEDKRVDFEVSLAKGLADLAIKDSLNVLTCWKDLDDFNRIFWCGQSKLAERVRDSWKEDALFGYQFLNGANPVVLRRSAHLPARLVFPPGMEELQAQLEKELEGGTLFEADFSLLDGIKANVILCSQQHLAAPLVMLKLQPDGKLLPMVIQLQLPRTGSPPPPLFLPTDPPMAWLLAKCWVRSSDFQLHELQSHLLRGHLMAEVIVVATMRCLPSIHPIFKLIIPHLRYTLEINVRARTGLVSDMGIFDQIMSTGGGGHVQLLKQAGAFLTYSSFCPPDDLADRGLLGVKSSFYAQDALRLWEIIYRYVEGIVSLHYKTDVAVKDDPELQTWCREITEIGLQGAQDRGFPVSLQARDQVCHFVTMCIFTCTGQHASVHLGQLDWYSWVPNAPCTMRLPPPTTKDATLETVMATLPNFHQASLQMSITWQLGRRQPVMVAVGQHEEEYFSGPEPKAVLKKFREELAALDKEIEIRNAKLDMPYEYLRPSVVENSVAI
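Compounds were preincubated 15 min at room temperature with 40 nM purified human enzyme (25 mM Hepes pH 7.5, 0.01% Triton X-100); 50 uM arachidonic acid reacted 6 min. Fe-xylenol orange detection, 30 min, absorbance ratio 573/405 nm.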
15-hLO-2 inh = qHTS Assay for Inhibitors of 15-hLO-2 (15-human lipoxygenase 2); Polyunsaturated fatty acid lipoxygenase ALOX15B (Homo sapiens), O15296; purified 15hLO-2, xylenol orange hydroperoxide absorbance; Potency, µM (series often up to 57.1 µM), hits mostly inhibitors; 110,000 tested, 0.56% active; AID 881, 2007; also: nearly all actives have a fitted effect of over 60% in size
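Read-out: hydroperoxide product oxidises ferrous iron, measured as xylenol orange complex via the 573-to-405 nm absorbance ratio after 30 min. Reaction: 50 nM enzyme, 15 min compound preincubation, 45 uM arachidonic acid, 90 min RT, Hepes pH 7.5 with Triton X-100.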
ERK AVP block = qHTS Assay for Inhibitors of the ERK Signaling Pathway using a Homogeneous Screening Assay; Potency, µM (top dose mostly 57.5 µM), hits mostly inhibitors; 72,000 tested, 0.99% active; HEK293-V1b, vasopressin-stimulated pERK AlphaScreen; AID 995, 2007; also: nearly all actives have a fitted effect of over 55% in size
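V1b-HEK293 cells; cpd 30 min 37C; 25 nM vasopressin 5 min; lyse 10 min; AlphaScreen beads 5 hr RT. Normalized to DMSO basal and 25 nM vasopressin; AC50 by Hill fit.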
CRE Fsk mod = Cell signaling CRE-BLA (Fsk stim). Potency, µM (titrated, usually from 38.2 µM), most hits filed as activators. CHO CRE-bla reporter (cAMP response element driving beta-lactamase), forskolin EC10, beta-lactamase ratio. AID 662, 2007. 71,000 tested, 2.5% active; active = well fitted activation curve with a large enough effect in the signal ratio, with a control signal flat, not every such curve was filed as active; inconclusive = small, poorly fitted or top-dose-only effect, or effect the other way, or a change in a side signal; the % refers to the signal ratio
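CHO CRE-bla cells, overnight plating in Opti-MEM with 0.5% dialyzed FBS; cpd titration + EC10 NKH 477, 3 h 37 °C; CCF4 2 h RT; ex 405/em 460 vs 530 ratio → %Activity, AC50.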
Each line names hits and unclear results; the compound was inactive in the other large screens. Unless noted, calls follow the shape of the dose curve; as a rule, active = well fitted inhibition curve with a large enough effect; inconclusive = small, poorly fitted or top-dose-only effect; inactive = no such curve, though single readings can be large or run the other way.

Cc1c(NS(=O)(=O)c2cccs2)c(=O)n(-c2ccccc2)n1C	none
Cc1cc(NC(=O)CSc2nc(C(C)C)nc3c2c(=O)n(C)c(=O)n3C)no1	CRE Fsk mod 10µM (no result: ERK AVP block)
NCC(=O)NC1(C(=O)O)CCCC1	none
CN1CCN(S(=O)(=O)c2cccc(C(=O)Nc3sc4c(c3C(N)=O)CCCC4)c2)CC1	ALOX15 inhib inconclusive, CRE Fsk mod 0.79µM
COc1ccc2noc3c2c1C(=O)c1ccccc1-3	ALOX15 inhib inconclusive, ERK AVP block inconclusive (no result: 15-hLO-2 inh)
N#Cc1ccccc1-c1ccc2ncnc(N3CCNCC3)c2c1	CRE Fsk mod inconclusive
CCN(CC)C[C@@H](O)c1ccc2ccc3ccccc3c2c1	none
COc1ccccc1NC(=O)c1ccccc1NS(C)(=O)=O	CRE Fsk mod 2µM
Cc1nn(C)c(C)c1CN(C)C(=O)c1cc2nc(-c3ccco3)cc(C(F)(F)F)n2n1	CRE Fsk mod inconclusive
CCCn1c(=O)[nH]c(=O)c2c1nc(-c1ccc3c(c1)OCCO3)n2CCN1CCOCC1	CRE Fsk mod 4µM
CCc1nnc(NC(=O)c2ccc(NS(=O)(=O)c3ccccc3)cc2)s1	none (no result: 15-hLO-2 inh)
COc1cccc(-c2ccc3ncnc(N4CCNCC4)c3c2)c1	CRE Fsk mod inconclusive
COc1cc(-c2ccc(N=Nc3ccc4c(S(=O)(=O)O)cc(S(=O)(=O)O)c(N)c4c3O)c(OC)c2)ccc1N=Nc1ccc2c(S(=O)(=O)O)cc(S(=O)(=O)O)c(N)c2c1O	ALOX15 inhib inconclusive, 15-hLO-2 inh 25.1µM, ERK AVP block 15.8µM, CRE Fsk mod inconclusive
CCOC(=O)C1CCCN(C(=O)c2cc3c(-c4cccc(OC)c4)nn(C)c3s2)C1 (configuration not stated)	CRE Fsk mod 3.2µM
COC(=O)C1=C(C)Nc2nc(-c3ccccc3)nn2C1c1ccc(C)o1 (configuration not stated)	CRE Fsk mod 13µM
C=CCOC(=O)c1cc(-c2ccc(/C=C3\C(=O)NC(=O)C(C#N)=C3C)o2)ccc1Cl	15-hLO-2 inh 13µM (no result: ALOX15 inhib, ERK AVP block, CRE Fsk mod)
Cc1ccc(N(CC(=O)NC2CCCC2)C(=O)CCCC(=O)Nc2ccccn2)cc1C	none
COC(=O)c1ccc(C(/C=C/[C@@H](C)C(=O)N[C@H](C)CO)NC(=O)OCc2ccccc2)cc1 (some centres not stated)	none
O=C(c1cccc(Cl)c1)N1CCC(=O)N([C@H](COCc2cccc(Cl)c2)Cc2ccccc2)CC1	none (no result: ALOX15 inhib, ERK AVP block, CRE Fsk mod)
CN1CCN(c2ncnc3ccc(-c4ccccc4C#N)cc23)CC1	CRE Fsk mod 10µM
C=CCSc1nc2c(c(=O)[nH]c(=O)n2C)n1Cc1ccc(C)cc1	CRE Fsk mod 2.5µM (no result: 15-hLO-2 inh, ERK AVP block)
C[C@]1(OC(=O)/C=C\c2ccccc2)C[C@@H](O)[C@@]2(O)C=CO[C@@H](O[C@H]3O[C@@H](CO)[C@@H](O)[C@@H](O)[C@@H]3O)[C@H]21	none
COC(=O)c1c(O)c2ccccc2[nH]c1=O	none (no result: ALOX15 inhib, ERK AVP block, CRE Fsk mod)
Cc1cc(N)n2ncc(-c3ccccc3)c2n1	ALOX15 inhib inconclusive, ERK AVP block 25µM
O=c1cc(-c2ccccc2Cl)oc2c(NS(=O)(=O)c3cc(Cl)cc(Cl)c3O)ccc(O)c12	15-hLO-2 inh 16µM (no result: ALOX15 inhib, ERK AVP block, CRE Fsk mod)
CCOC(=O)C1CCN(C(=O)c2cc3c(-c4ccc(OC)c(OC)c4)nn(C)c3s2)CC1	ERK AVP block inconclusive, CRE Fsk mod 2.5µM
CCOC(=O)c1ccc(NC(=O)c2cc3ccccc3o2)cc1	ERK AVP block 32µM
COCCNC(=O)C(C#N)c1nc2ccccc2nc1N1CCCCCC1 (configuration not stated)	ALOX15 inhib inconclusive, CRE Fsk mod 10µM
CCOC(=O)c1c(NC(=O)CSc2n[nH]c(-c3ccco3)n2)sc(C)c1C	ALOX15 inhib inconclusive, CRE Fsk mod 0.063µM
Cc1ccc(S(=O)(=O)COCCN2CCN(S(=O)(=O)c3ccc(C)cc3)CCC2=O)cc1	none (no result: ALOX15 inhib, ERK AVP block, CRE Fsk mod)
NC(Cc1c[nH]c2ccccc12)C(=O)O (configuration not stated)	ALOX15 inhib 7.94µM (no result: CRE Fsk mod)
Cc1ccc(C)c(Cn2cnc3c(cnn3C(C)(C)C)c2=O)c1	CRE Fsk mod inconclusive
CC(C)CCSc1nc2c(c(=O)[nH]c(=O)n2C)n1CCCc1ccccc1	CRE Fsk mod 3.2µM (no result: 15-hLO-2 inh, ERK AVP block)
Cc1ccc(-c2cc(-c3ccccc3)c(C#N)c(N)n2)o1	ALOX15 inhib inconclusive, 15-hLO-2 inh inconclusive
COc1ccc(C(c2nnnn2C2CCCCC2)N2CCN(c3ccc(OC)cc3)CC2)cc1 (configuration not stated)	CRE Fsk mod 7.9µM
O=C(C1CCN(S(=O)(=O)c2ccc3ccccc3c2)CC1)N1CCN(c2ncccn2)CC1	ERK AVP block 25µM, CRE Fsk mod inconclusive
CC1CCC2C(=O)N3C(CCC(C)C3c3ccc(-c4ccco4)cc3)C(=O)N2C1c1ccc(-c2ccco2)cc1 (configuration not stated)	ALOX15 inhib 2.5µM (no result: 15-hLO-2 inh, CRE Fsk mod)
Clc1ccc(-c2ccc(-c3nn4c(-c5ccco5)nnc4s3)o2)cc1	ALOX15 inhib 16µM, CRE Fsk mod inconclusive (no result: 15-hLO-2 inh)
N#CC1=C(N)SC(N)=C(C#N)C1Cc1ccccc1	ALOX15 inhib inconclusive, 15-hLO-2 inh inconclusive, CRE Fsk mod inconclusive
NCCCc1c(-c2ccccc2)nc(N)[nH]c1=O	none
O=C(Nc1ccc(S(=O)(=O)N2CCCC2)cc1)c1ccc(CN2CCOCC2)cc1	ALOX15 inhib inconclusive, ERK AVP block 10µM
COc1cc2c(cc1OC)C(=O)N(C)CC2	CRE Fsk mod 16µM
CC(C)(C)c1nn(-c2ccccc2)c2[nH]c(=O)c(CNCc3ccco3)cc12	none
COc1ccc(Nc2cc(C)nc(N3CCOCC3)n2)cc1	ERK AVP block inconclusive, CRE Fsk mod 4µM
O=C(O)C(O)C(O)C(O)C(O)C(=O)O (configuration not stated)	none (no result: CRE Fsk mod)
O=C(Nc1ccc(Cc2ccncc2)cc1)c1ccc(S(=O)(=O)N2CCOCC2)cc1	CRE Fsk mod inconclusive
CCC(Cl)CC(Cl)C(Cl)C(Cl)C(Cl)C(C)Cl (configuration not stated)	CRE Fsk mod inconclusive
Cc1nc2nc(Cc3ccccc3)nn2c(C)c1Cl	CRE Fsk mod 10µM
CC(=O)c1ccc(OC2C(O)COC2/C=C/c2ccc(Cl)cc2)cc1 (configuration not stated)	none (no result: 15-hLO-2 inh, CRE Fsk mod)
O=C(Nc1ccc(N2CCCC2)cc1)C(Cl)c1ccccc1 (configuration not stated)	15-hLO-2 inh 13µM (no result: ALOX15 inhib, ERK AVP block, CRE Fsk mod)
